Compound activity deposited in PubChem BioAssay by several laboratories.
PostGolgi ctrl: growth inhibition of yeast control strain, primary screen, counter-screen for post-Golgi transport modulator project; efflux-deficient yeast background strain, growth absorbance A615, 16 h; inhibition, % at 10 µM; 98,000 compounds, 5% hits
PTK2B oligo ant: antagonists of Pyk2 self-association, primary screen, Q293 cells, FERM NanoBiT luminescence, HTS; Protein-tyrosine kinase 2-beta (Homo sapiens), Q14289; hits give low values; z-score (the deposit names both 25 µM and 10 µM); 99,000 compounds, 0.83% hits;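 active means Z-score of -3 or lower, scaled per plate to the spread of control and sample wells; inactive means z-score above -3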;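 further: negative z-score means lost luminescence so less FERM oligomerization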
Cav32 inh: Cav3.2 calcium influx blockers – cell-based, Fluo-4 calcium fluorescence, FDSS, MLSMR library, primary screen. B-score at 10 µM. Voltage-dependent T-type calcium channel subunit alpha-1H (Homo sapiens), O95180. 100,000 compounds, 4% hits. AID 449739, 2010. Cav3.2-expressing cells; hits give low values;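 active means single-dose well whose peak fluorescence ratio is a statistical outlier from its plate by either plate-standardised score or position-corrected B-score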
PostGolgi yeast: phenotypic screen on post-Golgi transport, primary screen; post-Golgi transport phenotypic cell assay; inhibition, % at 10 µM; 98,000 compounds, 0.9% hits;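 further: yeast cells grown in 1536-well plates; yeast grown about 18 h at 30C before absorbance read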
Active calls of the source: *; . = no result given. An excerpt weighted towards active compounds, which were near 8% of everything screened. Unless noted, no stated cut-off is given here; in the data, active means inhibition above about 30%; inactive means the rest.

SMILES | PostGolgi ctrl | PTK2B oligo ant | Cav32 inh | PostGolgi yeast
Cc1ccc(C2CC(=O)c3cnc(N4CCc5ccccc5C4)nc3C2)cc1 (stereo not given) | 27 | -0.96 | -3.5 | 7
O=C(Cn1cc2c(n1)CCCC2)N1CCc2ccccc21 | 38* | . | -0.016 | 5
O=C(NCC12CC3CC(CC(C3)C1)C2)c1cc2n(n1)C(C(F)(F)F)CC(c1ccco1)N2 (stereo not given) | 5 | -1.2 | -2.3 | 4
COc1ccc(CCNC(=O)c2cnn3cccnc23)cc1OC | 4 | 0.13 | 0.092 | 18
CCn1c(SCC(=O)N2CCN(c3ccc(Cl)cc3)CC2)nc2ccccc2c1=O | 55* | 0.35 | -0.88 | -10
CC1(C)CC(=O)C(C=NCCCn2ccnc2)=C(O)C1 | 2 | 0.38 | 0.58 | 14
CC1(C)CCCN(C(=O)c2ccc3c(c2NCCO)C(=O)c2ccccc2C3=O)C1 | . | -2 | . | .
CC(=O)Nc1ccc(NC(=O)CN(c2cccc(C)c2)S(C)(=O)=O)cc1 | 12 | 0.95 | 0.31 | -4
CCCCOCP(=O)(CCCC)COCCCC | -1 | 0.77 | -1.1 | -7
N#Cc1cc2c(nc1SCC1COc3ccccc3O1)CCC2 (stereo not given) | 20 | -1.5 | -6.2* | -6
CN(C)/C=C/C(=O)c1nnn(C2CCCCC2)c1NC1CCCCC1 | 31* | 0.48 | -0.017 | -6
CCCCc1nc(NCCNC(=O)c2ccco2)c(C#N)c2c1CSC(C)(C)C2 | 100* | . | -5.8* | 18
Cc1ccc2nsnc2c1S(=O)(=O)N(Cc1cc2cccc(C)c2[nH]c1=O)CC1CCCO1 (stereo not given) | 14 | -0.56 | -0.3 | 1
C=CCn1c(N)c(C(=O)Nc2ccccc2)c2nc3ccccc3nc21 | 37* | -0.92 | -0.14 | 10
O=C(Cn1nnc(-c2ccc(Cl)cc2)n1)NC1CCN(Cc2ccccc2)CC1 | 17 | 1.3 | -5.9* | -8
CCOC(=O)C(=CNc1cc(C)nn1-c1ccc(Cl)cc1)C(=O)OCC | 40* | -1.5 | -1.4 | 2
Cc1ccsc1/C=N/n1c(-c2ccncc2)n[nH]c1=S | . | -0.18 | . | .
CCCn1c(SCC(=O)Nc2nonc2C)nnc1-c1ccoc1C | 7 | 0.34 | 1.1 | 1
O=[N+]([O-])c1ccc(Oc2cccc(F)c2)c2ccncc12 | 38* | -1.4 | -0.12 | 10
O=C1c2cccc3c(N4CCCCC4)ccc(c23)C(=O)N1CCO | 13 | -0.77 | -6.1* | 13
CCc1oc(C(=O)O)cc1COC | 33* | 0.32 | -0.21 | -21
O=C(CCCSc1nc2ccccc2[nH]1)N1CCN(c2ccc([N+](=O)[O-])cc2)CC1 | 32* | -2 | -3.1 | -4
O=[N+]([O-])c1cccc(-c2nc(-c3cccs3)c(-c3cccs3)[nH]2)c1 | 16 | -2.3 | 0.054 | -4
O=C(Nc1ccon1)C(Sc1ccccc1)c1ccccc1 (stereo not given) | 5 | -1.1 | -4.2* | 2
C=CCc1c(C)nc(C)nc1N/N=C/c1ccc(F)cc1 | -5 | -0.44 | -0.028 | -2
SMILES | PostGolgi ctrl | PTK2B oligo ant | Cav32 inh | PostGolgi yeast
O=C(Cn1c(=O)[nH]c2ccsc2c1=O)N1CCN(c2ccc(F)cc2)CC1 | 6 | . | 0.4 | -1
Cc1cccc(CSCCNC(=O)CSCc2ccc([N+](=O)[O-])cc2)c1 | 18 | 0.99 | -3.2* | 4
CC(C)CC(C(=O)NCC1CCCO1)N(C(=O)Cn1nnc(-c2ccc(F)cc2)n1)c1cccc(C(F)(F)F)c1 (stereo not given) | 3 | -0.43 | -5 | -5
O=C(CCn1c(=O)[nH]c2ccsc2c1=O)N1CCN(c2cccc(Cl)c2)CC1 | 26 | 0.39 | -5.9* | -1
Clc1ccc(OCc2nnc(SCc3nc4ccccc4[nH]3)n2Cc2ccco2)cc1 | 57* | 0.85 | -8.5* | 56*
Cc1ccc2c(c1)c1ncnc(N3CCOCC3)c1n2C | 36* | 0.69 | . | 20
CCCN(CCC)CCNC(=O)C(NS(=O)(=O)c1ccc2c(c1)CCC(=O)N2)c1ccccc1 (stereo not given) | 31* | -0.19 | 0.86 | -16
O=C(NCC1(c2ccccc2)CCCC1)C(=O)NCC1(c2ccccc2)CCCC1 | . | 0.72 | 0.79 | .
COc1ccc(-c2cc(C(F)(F)F)nc(N3CCOCC3)n2)cc1 | 19 | -0.09 | -0.79 | -3
c1ccc2c(c1)sc1nnnn12 | -2 | 0.14 | . | 14
Cc1ccc(C(=O)NCc2occc2C(=O)O)o1 | -3 | -0.08 | -0.51 | 34*
Cc1onc(-c2ccccc2Cl)c1C(=O)N1CCCc2ccccc21 | 16 | -0.08 | -1.2 | -10
COC(=O)C(NC(C)=O)(Nc1nc(C)cs1)C(F)(F)F (stereo not given) | 3 | 0.5 | 0.84 | -2
